In PubChem BioAssay (NCATS):
Where “and” joins values, the source holds several entries; their conditions need not be identical. Equal entries are not always repeated. Inconclusive results are not listed. Calls of active or inactive are those of the source. The call rests on the fitted dose curve; in most records, active means well fitted inhibition curve with a large enough effect; inconclusive means small, poorly fitted or top-dose-only effect; inactive means no such curve, though single readings can be large or run the other way.
Potency means the concentration at half of the fitted maximal effect.

What follows are compounds tested against Tyrosine-protein kinase Yes (Homo sapiens) (UniProt P07947) (assay: qHTS for small molecule inhibitors of Yes1 kinase: Primary Screen (AID 686947; further: nearly all actives have a fitted effect of over 60% in size)). Settings: Yes1 kinase biochemical qHTS inhibition; series mostly up to 76.9 µM.
Chain of Tyrosine-protein kinase Yes (Homo sapiens) (P07947 whole entry, looked up): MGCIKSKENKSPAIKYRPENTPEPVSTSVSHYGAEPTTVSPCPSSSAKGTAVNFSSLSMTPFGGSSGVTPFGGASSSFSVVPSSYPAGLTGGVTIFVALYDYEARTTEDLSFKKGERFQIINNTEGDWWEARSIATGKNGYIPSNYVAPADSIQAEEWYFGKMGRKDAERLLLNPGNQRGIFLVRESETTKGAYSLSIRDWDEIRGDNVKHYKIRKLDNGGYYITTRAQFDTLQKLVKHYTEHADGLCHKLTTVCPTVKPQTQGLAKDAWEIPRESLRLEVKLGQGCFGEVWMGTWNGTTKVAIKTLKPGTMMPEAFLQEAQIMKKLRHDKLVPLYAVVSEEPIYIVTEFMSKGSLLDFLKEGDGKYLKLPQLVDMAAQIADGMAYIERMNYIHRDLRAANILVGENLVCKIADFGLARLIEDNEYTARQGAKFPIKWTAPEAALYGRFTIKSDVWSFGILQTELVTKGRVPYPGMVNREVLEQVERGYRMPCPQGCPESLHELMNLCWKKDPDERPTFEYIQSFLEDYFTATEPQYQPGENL
Outline: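 In this qHTS format, inhibition is expressed relative to DMSO controls with enzyme (maximum) and without enzyme (minimum). The 60 min room-temperature reaction uses 0.1 mM ATP, with ADP detected by luminescence.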
`Nc1nccc(-c2c(-c3ccc(F)cc3)ncn2C2CCNCC2)n1` was tested, and the Potency was 2.07 µM (active) and 6.54 µM (active).
For `NC(=O)c1ccc(Oc2nccc(-c3c(-c4ccc(F)cc4)ncn3C3CCNCC3)n2)cc1`, the Potency was 11.6 µM (active).
For `CC(C)(CO)CNC(=O)c1ccc2[nH]c(O)c(N=Nc3ccc(S(N)(=O)=O)cc3)c2c1`, the Potency was 2.32 µM (active).
`CCS(=O)(=O)c1ccc(OC)c(Nc2ncc(-c3cccc(OC)c3)o2)c1` was tested, and the Potency was 0.13 µM (active).
In the case of `Nc1ncnc2occ(-c3ccc(NC(=O)Nc4cc(C(F)(F)F)cc(C(F)(F)F)c4)cc3)c12`, the Potency is reported as 3.68 µM (active).
With `c1ccc(-c2[nH]ncc2-c2ccnc(-c3ccc(OCCN4CCOCC4)cc3)c2)nc1` the Potency was 7.33 µM (active).
For `Cc1nnc(-c2ccc(C)c(-c3ccc(C(=O)NCc4ccc(Cl)cc4)cc3)c2)o1`, the Potency was “inactive”.
For `ON=C1CCc2cc(-c3nc(C4CCNCC4)[nH]c3-c3ccncc3)ccc21`, the Potency was “inactive”.
For `Cc1ccc2c(-c3ccnc(Nc4ccccc4)n3)c(-c3ccc(F)cc3)nn2n1`, the Potency was 0.116 µM (active).
For `FC(F)(F)c1cccc(-c2nn3ncccc3c2-c2ccnc(Nc3ccc4c(c3)OCCO4)n2)c1`, the Potency was 0.412 µM (active).
With `Cc1nnc(-c2cccc(-c3ccc(C(=O)NCC4CC4)cc3)c2)o1` the Potency was “inactive”.
For `NS(=O)(=O)c1ccc(N=Nc2c(O)[nH]c3ccc(-c4cnco4)cc23)cc1`, the Potency was “inactive”.
With `COc1cc2ncn(-c3cc(OCc4ccccc4C(F)(F)F)c(C(=O)N(C)C)s3)c2cc1OC` the Potency was 7.33 µM (active).
`CC(C)=Cc1cccc2[nH]c(O)c(N=Nc3ccc(S(N)(=O)=O)cc3)c12` was tested, and the Potency was “inactive”.
With `COc1cc(Nc2nccc(Nc3ccc4c(C)[nH]nc4c3)n2)cc(OC)c1OC` the Potency was 0.0923 µM (active).
With `CS(=O)(=O)Nc1ccc(N=Cc2c(O)[nH]c3ccccc23)cc1` the Potency was 3.68 µM (active).
In the case of `Cc1ccc(NC(=O)CC2CC2)cc1-c1ccc(C(=O)NCC2CC2)cc1`, the Potency is reported as “inactive”.
With `O=C(Nc1ccc(Oc2ccc3nc(NC(=O)c4ccco4)[nH]c3c2)cc1)Nc1cc(C(F)(F)F)ccc1F` the Potency was 4.12 µM (active).
In the case of `COC(=O)Nc1nc2ccc(S(=O)(=O)c3ccc(NC(=O)Nc4cc(C(F)(F)F)ccc4F)cc3)cc2[nH]1`, the Potency is reported as “inactive”.
In the case of `COc1ccc(-c2nn3ncccc3c2-c2ccnc(Nc3ccc(F)c(F)c3)n2)cc1`, the Potency is reported as 0.328 µM (active).
For `CCS(=O)(=O)c1ccc(OC)c(Nc2ncc(-c3cccc(-c4ccccc4F)c3)o2)c1`, the Potency was 0.463 µM (active).
`CCc1cccc(NC(=O)Nc2ccc(Oc3ccc4nc(NC(=O)OC)[nH]c4c3)cc2)c1` was tested, and the Potency was “inactive”.
With `CCc1ccc(Oc2nccc(-c3c(-c4ccc(F)cc4)ncn3C3CCNCC3)n2)cc1` the Potency was “inactive”.
For `COc1ccccc1Nc1ncc(-c2ccccc2)o1`, the Potency was 9.23 µM (active).
In the case of `NS(=O)(=O)c1ccc(Nc2cc(-c3cccc(O)c3)[nH]n2)cc1`, the Potency is reported as 23.2 µM (active).
`CS(=O)(=O)Nc1ccc(-c2ccc3c(NC(=O)C4CC4)n[nH]c3c2)cc1` was tested, and the Potency was 20.7 µM (active).
With `O=C1NC(=O)C(c2ccccc2Cl)=C1Nc1cccc(O)c1` the Potency was 8.23 µM (active).
`Fc1cccc(COc2ccc(Nc3ncnc4sc(-c5ccco5)cc34)cc2Cl)c1` was tested, and the Potency was “inactive”.
With `CNC(=O)c1sc(-n2cnc3cc(OC)c(OC)cc32)cc1OCc1ccccc1C(F)(F)F` the Potency was 18.4 µM (active).
`CN(C)CCNC(=O)Nc1ccc(N(C)c2ccnc(Nc3ccc(CS(C)(=O)=O)cc3)n2)cc1` was tested, and the Potency was 7.33 µM (active).
With `CCc1cccc(CC)c1C=Cc1cncc(C(=O)NC)c1` the Potency was 26 µM (active).
`COc1cc(C)c(NC(=O)CN(C)C)cc1Nc1nc(Nc2cccc(F)c2C(N)=O)c2cc[nH]c2n1` was tested, and the Potency was “inactive”.
`Cc1cc(Cl)cc2c(N=Nc3ccc(S(N)(=O)=O)cc3)c(O)[nH]c12` was tested, and the Potency was 10.4 µM (active).
With `NC(=O)c1cccc(Nc2nccc(Nc3cccc(F)c3)n2)c1` the Potency was 1.16 µM (active).
For `Fc1ccc(Nc2nccc(-c3c(-c4ccc(C(F)(F)F)cc4)nn4ncccc34)n2)cc1F`, the Potency was “inactive”.
For `COc1cc(N2CCN(C(C)C)CC2)ccc1Nc1nc(Nc2ccc(F)cc2C(=O)NCC(O)CO)c2cc[nH]c2n1` (stereo not given), the Potency was “inactive”.
With `CS(=O)(=O)CCNCc1ccc(-c2ccc3ncnc(Nc4ccc(OCc5ccccc5)c(Br)c4)c3c2)o1` the Potency was 2.32 µM (active).
With `C#Cc1cccc(Nc2ncnc3ccc(OCCCCNCCS(C)(=O)=O)cc23)c1` the Potency was 7.33 µM (active).
In the case of `N#Cc1ccc(Oc2nccc(-c3c(-c4ccc(F)cc4)ncn3C3CCNCC3)n2)cc1`, the Potency is reported as “inactive”.
With `NS(=O)(=O)c1ccc(N=Cc2c(O)[nH]c3ccc4ncsc4c23)cc1` the Potency was 823 nM (active) and 923 nM (active).
